Consider nine compounds from PubChem BioAssay (NCI).

Some test systems named below: SK-MEL-2 melanoma; EKVX NSCLC; SN12C renal; UO-31 renal; TK-10 renal; ACHN renal; CAKI-1 renal; A498 renal; CCRF-CEM leukemia; MOLT-4 leukemia; SR leukemia; OVCAR-8 ovarian; OVCAR-5 ovarian; OVCAR-4 ovarian; SK-OV-3 ovarian; IGROV1 ovarian; OVCAR-3 ovarian; HS 578T breast; NCI/ADR-RES ovarian.
Common to all, as to assay: NCI-60 one-dose screen, 48 h (100 = growth as untreated, 0 = no growth, -100 = all killed)
Holding throughout (conditions): 10 µM unless noted

The panel holds about 83,000 compounds, 20% with a hit somewhere; the sample as a whole holds those more often.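 Step 1: grow cells in 96-well plates. Step 2: add test compound at a single concentration. Step 3: incubate 48 h. Step 4: record percent growth.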 A number with no mark means an inactive call. The source made the active and inactive calls. Rule for the calls: active = growth percent below 10; inactive = the rest.

Take `CCOC(=O)C1=C(N)Oc2c(sc3c(C)cccc23)C1c1ccc(Cl)cc1` (stereo unspecified): the growth was 46.6% with SK-MEL-2 melanoma; 48.3% in the experiment on EKVX NSCLC; 38.6% in the experiment with SN12C renal; 38.5% with UO-31 renal; 78.7% in the experiment with TK-10 renal; 39.5% in the experiment with ACHN renal. Further, the growth is 2.8% (active) in the experiment on CAKI-1 renal; 3.91% (active) in the experiment on A498 renal; 17% in the experiment on CCRF-CEM leukemia; 32.9% with MOLT-4 leukemia; 17.5% with SR leukemia; 36.8% in the experiment with OVCAR-8 ovarian. The growth with OVCAR-5 ovarian was 41.6%; in the experiment with OVCAR-4 ovarian, 56.6%; in the experiment on SK-OV-3 ovarian it was 54.7%; in the experiment on IGROV1 ovarian it was 22.6%; in the experiment with OVCAR-3 ovarian it was 0.78% (active); with HS 578T breast it was 18.9%. The growth in the experiment with NCI/ADR-RES ovarian was 24.6%.
`COc1ccc(S(=O)(=O)n2c3ccccc3n3ncc(-c4nnc(C)o4)c23)cc1`: the growth is 67% in the experiment on SK-MEL-2 melanoma; 31.7% with EKVX NSCLC; 38.3% in the experiment on SN12C renal; 44.8% with UO-31 renal; 76.1% in the experiment on TK-10 renal; 45.7% in the experiment with ACHN renal. The growth was 32.1% in the experiment on CAKI-1 renal; -8.11% (active) in the experiment with A498 renal; 11.7% in the experiment on CCRF-CEM leukemia; 24.1% in the experiment on MOLT-4 leukemia; 24.7% in the experiment with SR leukemia; 45% in the experiment on OVCAR-8 ovarian. Also, the growth with OVCAR-5 ovarian was 30.6%; with OVCAR-4 ovarian, 81.6%; in the experiment on SK-OV-3 ovarian, 54.4%; in the experiment with IGROV1 ovarian, 34.4%; with OVCAR-3 ovarian it was 0.366% (active); in the experiment with HS 578T breast, 27%. Besides, the growth in the experiment on NCI/ADR-RES ovarian was -25.1% (active).
On to `COc1ccc2nc(NCCCNCCO)c3sc4ccc(F)cc4c(=O)c3c2c1`, for which the growth is 89% with SK-MEL-2 melanoma; 61.1% with EKVX NSCLC; 58.6% in the experiment with SN12C renal; 38.4% in the experiment with UO-31 renal; 69.3% in the experiment on TK-10 renal; 39.5% in the experiment on ACHN renal. The growth with CAKI-1 renal is 7.45% (active); in the experiment with A498 renal, 25.9%; in the experiment on CCRF-CEM leukemia, -20.8% (active); in the experiment with MOLT-4 leukemia it was -10.4% (active); in the experiment with SR leukemia it was -35.1% (active); in the experiment on OVCAR-8 ovarian, 6.89% (active). Also, the growth with OVCAR-5 ovarian was 81.7%; with OVCAR-4 ovarian, -54.3% (active); in the experiment with SK-OV-3 ovarian it was 90.1%; with IGROV1 ovarian, 41.3%; in the experiment on OVCAR-3 ovarian it was -64.6% (active); with HS 578T breast, 63.5%. For the same compound, in the experiment with NCI/ADR-RES ovarian, the growth was 30.3%.
Take `COc1ccc(-c2nnc(COc3ccc(Cl)cc3Cl)o2)cc1OC`: the growth is 57.6% with SK-MEL-2 melanoma; -15.8% (active) in the experiment with EKVX NSCLC; 12.1% with SN12C renal; -36.4% (active) in the experiment on UO-31 renal; -8.66% (active) with TK-10 renal; 13.7% in the experiment on ACHN renal. In addition, the growth was 57.7% with CAKI-1 renal; 15.9% in the experiment on A498 renal; 29.3% in the experiment with CCRF-CEM leukemia; 54.3% in the experiment with MOLT-4 leukemia; 46.8% with SR leukemia; 20.1% with OVCAR-8 ovarian. Besides, the growth with OVCAR-5 ovarian is 74.6%; with OVCAR-4 ovarian it was -33.1% (active); with SK-OV-3 ovarian, 37.6%; in the experiment on OVCAR-3 ovarian it was 1.98% (active); in the experiment on HS 578T breast, 4.73% (active); in the experiment with NCI/ADR-RES ovarian, 17.5%.
Turning to `COC(=O)CCC/C=C\C[C@H]1C=CC(=O)/C1=C/C[C@@H](O)CCc1cccc(C(F)(F)F)c1`, the growth in the experiment with SK-MEL-2 melanoma is -5.48% (active); in the experiment on EKVX NSCLC, 6.52% (active); in the experiment with SN12C renal it was -36% (active); with UO-31 renal it was -92.5% (active); with TK-10 renal, -3.59% (active); in the experiment with ACHN renal it was -87.2% (active). Also, the growth in the experiment on CAKI-1 renal is 12.6%; in the experiment on A498 renal, -26.7% (active); in the experiment on CCRF-CEM leukemia, -6% (active); in the experiment on MOLT-4 leukemia, -14.2% (active); in the experiment on SR leukemia, -15.3% (active); in the experiment with OVCAR-8 ovarian it was 8.44% (active). For the same compound, the growth in the experiment on OVCAR-5 ovarian was -26.6% (active); in the experiment with OVCAR-4 ovarian, 20%; in the experiment with SK-OV-3 ovarian, 24.6%; with OVCAR-3 ovarian, -62.5% (active); with HS 578T breast, 32.3%; in the experiment with NCI/ADR-RES ovarian, 9.64% (active).
Consider `COc1ccc(-c2[nH]c3ccc(OC)cc3c2/C=C(\C#N)S(=O)(=O)c2ccccc2)cc1`, for which the growth in the experiment with SK-MEL-2 melanoma is 82.6%; in the experiment on EKVX NSCLC, 36.8%; in the experiment on SN12C renal, 44.4%; in the experiment on UO-31 renal, 42.2%; in the experiment with TK-10 renal it was 45.7%; in the experiment on ACHN renal it was 41.4%. The growth in the experiment on CAKI-1 renal is 74.5%; in the experiment on A498 renal, -5.52% (active); with CCRF-CEM leukemia, 2.56% (active); in the experiment with MOLT-4 leukemia, 17.6%; in the experiment on SR leukemia, 28.1%; with OVCAR-8 ovarian, 42.2%. Further, the growth in the experiment on OVCAR-5 ovarian was 63.3%; in the experiment with OVCAR-4 ovarian, -20.8% (active); with SK-OV-3 ovarian, 31.9%; in the experiment on IGROV1 ovarian, 48.6%; with OVCAR-3 ovarian, -1.23% (active); in the experiment on HS 578T breast it was 13.4%. Also, in the experiment with NCI/ADR-RES ovarian, the growth is 14.3%.
`CSc1ccc2c(c1)c(CCN)c(C)n2Cc1ccc(Cl)c(Cl)c1`: the growth in the experiment on SK-MEL-2 melanoma was -66.1% (active); with EKVX NSCLC, -86.7% (active); in the experiment with SN12C renal, -80.2% (active); in the experiment with UO-31 renal it was -91% (active); in the experiment with TK-10 renal it was -80.4% (active); in the experiment on ACHN renal it was -85.5% (active). Besides, the growth with CAKI-1 renal is -92.5% (active); in the experiment on A498 renal, -91.8% (active); with CCRF-CEM leukemia it was -56.2% (active); with MOLT-4 leukemia, -64.6% (active); in the experiment with SR leukemia it was -61.6% (active); with OVCAR-8 ovarian, -60.8% (active). In addition, the growth in the experiment on OVCAR-5 ovarian was -58.2% (active); with OVCAR-4 ovarian, -93.2% (active); in the experiment on SK-OV-3 ovarian, -91.2% (active); in the experiment on OVCAR-3 ovarian it was -88.4% (active); in the experiment with HS 578T breast, -39.2% (active); with NCI/ADR-RES ovarian, -87.8% (active).
Consider `COC1=C(C)C(=O)c2c(c(CCCl)c3n2CCC3O)C1=O` (stereo unspecified), for which the growth in the experiment on SK-MEL-2 melanoma is -48.8% (active); in the experiment on EKVX NSCLC, 13.6%; in the experiment on SN12C renal, 6.15% (active); in the experiment with UO-31 renal it was -60.4% (active); in the experiment on TK-10 renal it was -35.2% (active); with ACHN renal it was -3.06% (active). Besides, the growth was 10.9% in the experiment with CAKI-1 renal; -79.9% (active) in the experiment with A498 renal; 66.3% with CCRF-CEM leukemia; 74.6% in the experiment with MOLT-4 leukemia; 7.38% (active) in the experiment with SR leukemia; 12.1% in the experiment with OVCAR-8 ovarian. In addition, the growth in the experiment on OVCAR-5 ovarian was 10.4%; in the experiment with OVCAR-4 ovarian, 79.1%; in the experiment on SK-OV-3 ovarian, -9.52% (active); with OVCAR-3 ovarian, 0.645% (active); in the experiment on HS 578T breast it was -6.16% (active); with NCI/ADR-RES ovarian it was 6.59% (active).
In the case of `O=C1/C(=C/c2ccc(F)cc2)Sc2c(Br)cccc21`, the growth was 63.5% with SK-MEL-2 melanoma; 87.9% in the experiment with EKVX NSCLC; 62.7% with SN12C renal; 42% in the experiment with UO-31 renal; 111% in the experiment with TK-10 renal; 76.5% in the experiment with ACHN renal. Besides, the growth in the experiment on CAKI-1 renal was 81.5%; in the experiment on A498 renal, 92.9%; with CCRF-CEM leukemia, 86.2%; in the experiment with MOLT-4 leukemia, 81.5%; with SR leukemia, 50.5%; in the experiment on OVCAR-8 ovarian it was 64.9%. Moreover, the growth in the experiment with OVCAR-5 ovarian is 101%; in the experiment on OVCAR-4 ovarian, 82.3%; in the experiment on SK-OV-3 ovarian it was 84.1%; in the experiment on OVCAR-3 ovarian it was 86.3%; in the experiment with HS 578T breast, 80.3%; in the experiment on NCI/ADR-RES ovarian it was 71.9%.
